# Out of some 30,000 compounds screened, about 110 (0.37%) were called active.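 How the source made its calls: active means delta delta Cp rounded down to an integer at or above 3, about 3 SD of DMSO wells; inactive means the rest.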 Shown is part of a subset that was picked to be rich in actives.
# Test: YB-1 transcript reduction by qRT-PCR – cell-based, fluorescence, primary screen (AID 434959);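 further: higher means less YB-1 transcript or more CDIP transcript relative to DMSO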
# Conditions: U2OS, qRT-PCR YB-1 vs CDIP delta delta Cp, 16 h; active compounds read high; zero = DMSO, each unit about twofold
row,SMILES,delta Cp (YB-1 minus CDIP)
1,C[C@H]1CN([C@@H](C)CO)C(=O)CCCn2cc(nn2)CO[C@H]1CN(C)S(=O)(=O)c1ccc2ccccc2c1,0.00166 (inactive)
2,C[C@@H]1CN([C@@H](C)CO)C(=O)Cc2cc(NC(=O)C3CC3)ccc2O[C@@H]1CN(C)S(C)(=O)=O,0.012 (inactive)
3,C[C@H]1CN([C@@H](C)CO)C(=O)c2cccc(NC(=O)Nc3ccc(F)cc3)c2O[C@@H]1CN(C)C(=O)Nc1ccc2c(c1)OCO2,1.42 (inactive)
4,NC(=S)c1cnn2c(C(F)(F)F)cc(C(F)(F)F)nc12,9.53 (active)
5,N#C/C(=C\c1ccc(O)c(O)c1)C(N)=O,-0.313 (inactive)
6,COc1ccc(CN(C)C[C@@H]2Oc3c(NC(=O)C4CC4)cccc3C(=O)N([C@@H](C)CO)C[C@H]2C)cc1,-0.213 (inactive)
7,C[C@H](CO)N1C[C@H](C)[C@H](CN(C)S(=O)(=O)c2cccs2)Oc2ccc(NS(=O)(=O)c3ccccc3)cc2C1=O,-0.379 (inactive)
8,C[C@@H]1CN([C@@H](C)CO)C(=O)c2cccc(NC(=O)Nc3ccc4c(c3)OCO4)c2O[C@H]1CN(C)C(=O)Nc1cccc2ccccc12,0.0736 (inactive)
9,O=C(CCCCCCC(=O)Nc1ccccc1O)N/N=C/c1ccc(C(F)(F)F)cc1,-0.34 (inactive)
10,C[C@]12C=CC(=O)C=C1CC[C@@H]1[C@@H]2C(=O)C[C@@]2(C)[C@H]1CC[C@]2(O)C(=O)CO,1.09 (inactive)
11,C/C=C(/C)C(=O)O[C@H]1CC(C)(C)C[C@H]2C3=CCC4[C@@]5(C)CC[C@H](O[C@@H]6O[C@H](C(=O)O)[C@@H](O[C@@H]7O[C@H](CO)[C@H](O)[C@H](O)[C@H]7O[C@@H]7O[C@H](CO)[C@@H](O)[C@H](O)[C@H]7O)[C@H](O)[C@H]6O[C@@H]6O[C@@H](C)[C@H](O)[C@@H](O)[C@H]6O)C(C)(C)C5CC[C@@]4(C)[C@]3(C)[C@@H](OC(C)=O)[C@@H](O)[C@@]12COC(C)=O (stereo partly specified),-0.219 (inactive)
12,COc1cc(/C=N\NC(=O)CCCCCCC(=O)NO)c(Br)cc1O,-0.218 (inactive)
13,C[C@H](CO)N1C[C@H](C)[C@H](CN(C)S(=O)(=O)c2ccccc2C#N)OCc2cn(nn2)CCCC1=O,-0.329 (inactive)
14,C[C@@H]1CN([C@H](C)CO)C(=O)c2cccc(NC(=O)C3CCCCC3)c2O[C@@H]1CN(C)C(=O)NC1CCCCC1,0.413 (inactive)
15,Cc1ccc(S(=O)(=O)Nc2cccc3c2O[C@@H](CN(C)S(=O)(=O)c2c(C)noc2C)[C@@H](C)CN([C@H](C)CO)C3=O)cc1,-0.382 (inactive)
16,Cc1noc(C)c1S(=O)(=O)Nc1ccc2c(c1)CC(=O)N([C@@H](C)CO)C[C@H](C)[C@H](CN(C)S(=O)(=O)c1ccc(Cl)cc1)O2,0.105 (inactive)

row,SMILES,delta Cp (YB-1 minus CDIP)
1,C/C(=C\CC[C@H](CO)[C@@H]1CC[C@]2(C)C3=C(CC[C@@]12C)[C@@]1(C)CCC(=O)C(C)(C)C1CC3)C(=O)O (stereo partly specified),-0.0322 (inactive)
2,O=C(CCCCC(=O)N/N=C/c1ccc(C(F)(F)F)cc1)NO,0.349 (inactive)
3,C[C@@H]1CN([C@H](C)CO)C(=O)Cc2cc(NC(=O)Cn3cnnn3)ccc2O[C@@H]1CN(C)S(=O)(=O)c1ccc(F)cc1,0.145 (inactive)
4,CC1OC(OC2C(OC3C(O[C@H]4CC[C@@]5(C)C(CC[C@]6(C)C5CC=C5[C@@H]7CC(C)(C)C[C@@H](O)[C@]7(C)CC[C@]56C)C4(C)C)OC(C(=O)O)C(O)C3O)OC(CO)C(O)C2O)C(O)C(O)C1O (stereo partly specified),0.299 (inactive)
5,Oc1cc2c(cc1O)CN(C(=S)NCCc1ccc(Cl)cc1)CCC2,0.367 (inactive)
6,Cc1ccc(-c2c[n+](=O)c3c(n2[O-])CCC3)cc1,-0.134 (inactive)
7,CCC/C=C/C(=O)OC1C(O)C23C(O)OC4(CCC5C6(C)CCC(OC7OC(C(=O)O)C(O)C(OC8OC(CO)C(O)C(O)C8OC8OC(C)C(O)C(O)C8OC8OCC(O)C(O)C8O)C7OC7OC(CO)C(O)C(O)C7O)C(C)(C)C6CCC5(C)C4(C)CC2OC(C)=O)C3CC1(C)C (stereo unspecified),3.51 (active)
8,COc1ccc(-c2cnc3c(c2)C(=O)N([C@H](C)CO)C[C@H](C)[C@H](CN(C)S(=O)(=O)c2ccccc2)O3)cc1,0.828 (inactive)
9,C[C@@H]1CN([C@H](C)CO)C(=O)c2cccc(NC(=O)CCCCCC(=O)Nc3ccccc3N)c2O[C@@H]1CN(C)C(=O)Nc1ccccc1,0.438 (inactive)
10,CC1=COC(O[C@@H]2O[C@H](CO)[C@@H](O)[C@H](O)[C@H]2O)C2C1CC(O)C2CO (stereo partly specified),-0.367 (inactive)
11,Cc1noc(C)c1S(=O)(=O)Nc1ccc2c(c1)C(=O)N([C@@H](C)CO)C[C@@H](C)[C@H](CN(C)C(=O)Nc1cccc3ccccc13)O2,0.0124 (inactive)
12,C/C=C(/C)C(=O)O[C@H]1CC(C)(C)C[C@H]2C3=CCC4[C@@]5(C)CC[C@H](O[C@@H]6O[C@H](C(=O)O)[C@@H](O[C@@H]7O[C@H](CO)[C@H](O)[C@H](O)[C@H]7O[C@@H]7O[C@H](CO)[C@@H](O)[C@H](O)[C@H]7O)[C@H](O)[C@H]6O[C@@H]6O[C@@H](C)[C@H](O)[C@@H](O)[C@H]6O)C(C)(C)C5CC[C@@]4(C)[C@]3(C)[C@@H](O)[C@@H](O)[C@@]12CO (stereo partly specified),10.3 (active)
13,C[C@@H]1CN([C@@H](C)CO)C(=O)CCCn2nncc2CO[C@H]1CN(C)Cc1ccc(C(F)(F)F)cc1,-0.415 (inactive)
14,C[C@@H]1CCCCO[C@H](CN(C)C(=O)Nc2cccc3ccccc23)[C@@H](C)CN([C@H](C)CO)C(=O)c2cc(NC(=O)Nc3ccc4c(c3)OCO4)ccc2O1,0.427 (inactive)
15,CC(C)S(=O)(=O)NCC1CCN(Cc2cccc(OCCO)c2)CC1,0.112 (inactive)

# Reference: PubChem BioAssay AID434959 (Broad Institute, 2010)
